# Assay results reported in the supplement of paper PMC8728848.
# The sample as a whole holds a higher share of the strongest signals than the screen did.
# How the values were obtained:
# Assay in all cases: glycan array binding signal (z-score within array); higher = stronger binding
# Details in all cases: glycan notation: IUPAC condensed, linker removed; mutation: H213R,G256S
# Fuc(a1-2)Gal = target: Fuc(a1-2)Gal
# In short: (§1)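 Glycan array binding is given as a within-array Z-score, which can be read as non-binding when negative. The arrays, 3228 of them, came from the Consortium for Functional Glycomics database and were retained only where the protein sequence was available. Z-scores were averaged across arrays of the same protein sequence at different concentrations or buffers and across linkers.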
# Fuc(a1-2)Gal(b1-3)GalNAc = target: Fuc(a1-2)Gal(b1-3)GalNAc
# In short: as §1
# Fuc(a1-2)Gal(b1-4)Glc6S = target: Fuc(a1-2)Gal(b1-4)Glc6S
# In short: as §1
# [1] = target: Fuc(a1-2)Gal(b1-4)[Fuc(a1-3)]GlcNAc(b1-3)Gal(b1-4)[Fuc(a1-3)]GlcNAc(b1-3)Gal(b1-4)[Fuc(a1-3)]GlcNAc
# In short: as §1
# [2] = target: Fuc(a1-2)[GalNAc(a1-3)]Gal(b1-4)[Fuc(a1-3)]GlcNAc
# In short: as §1
# Fuc(a1-3)GlcNAc = target: Fuc(a1-3)GlcNAc
# In short: as §1
# [3] = target: Fuc(a1-3)[Gal(b1-4)]GlcNAc(b1-4)Gal(b1-4)[Fuc(a1-3)]GlcNAc
# In short: as §1
# Gal(a1-4)Gal(b1-4)Glc = target: Gal(a1-4)Gal(b1-4)Glc
# In short: as §1
# Gal(a1-4)GlcNAc = target: Gal(a1-4)GlcNAc
# In short: as §1
# Gal3S(b1-3)GalNAc = target: Gal3S(b1-3)GalNAc
# In short: as §1
# [4] = target: Gal3S(b1-4)[Fuc(a1-3)]Glc
# In short: as §1
# Gal3S6S(b1-4)GlcNAc6S = target: Gal3S6S(b1-4)GlcNAc6S
# In short: as §1
# Gal6S(b1-4)Glc6S = target: Gal6S(b1-4)Glc6S
# In short: as §1
# Glc(b1-6)Glc = target: Glc(b1-6)Glc
# In short: as §1
# Kdn(a2-3)Gal(b1-4)GlcNAc = target: Kdn(a2-3)Gal(b1-4)GlcNAc
# In short: as §1
# [5] = target: Man(a1-2)Man(a1-3)[Man(a1-2)Man(a1-6)]Man(a1-6)[Man(a1-2)Man(a1-2)Man(a1-3)]Man(b1-4)GlcNAc(b1-4)GlcNAc
# In short: as §1
# [6] = target: Neu5Ac(a2-3)Gal(b1-3)GalNAc
# In short: as §1
# [7] = target: Neu5Ac(a2-3)Gal(b1-3)[Neu5Ac(a2-3)Gal(b1-4)]GlcNAc
# In short: as §1
# [8] = target: Neu5Ac(a2-3)Gal(b1-4)[Fuc(a1-3)]GlcNAc(b1-3)Gal(b1-4)GlcNAc
# In short: as §1
# [9] = target: Neu5Ac(a2-6)Gal(b1-4)GlcNAc6S
# In short: as §1
# [10] = target: Neu5Gc(a2-3)Gal(b1-4)GlcNAc
# In short: as §1
binder,measurement,setting,value
CD23 (Homo sapiens) (protein) MELQVSSGFVCNTCPEKWINFQRKCYYFGKGTKQWVHARYACDDMEGQLVSIHSPEEQDFLTKRASHTGSWIGLRNLDLKGEFIWVDGSHVDYSNWAPGEPTSRSQSEDCVMMRGSGRWNDAFCDRKLGAWVCDRLATCTPPASEGSAESMGPDSRPDPDGRLPTPSAPLHS,glycan array binding signal (z-score),Fuc(a1-2)Gal,0.42
same,glycan array binding signal (z-score),Fuc(a1-2)Gal(b1-3)GalNAc,0.764
same,glycan array binding signal (z-score),Fuc(a1-2)Gal(b1-4)Glc6S,0.623
same,glycan array binding signal (z-score),[1],1.02
same,glycan array binding signal (z-score),[2],-0.361
same,glycan array binding signal (z-score),Fuc(a1-3)GlcNAc,-0.166
same,glycan array binding signal (z-score),[3],0.007
same,glycan array binding signal (z-score),Gal(a1-4)Gal(b1-4)Glc,-0.15
same,glycan array binding signal (z-score),Gal(a1-4)GlcNAc,0.434
same,glycan array binding signal (z-score),Gal3S(b1-3)GalNAc,-0.308
same,glycan array binding signal (z-score),[4],-0.106
same,glycan array binding signal (z-score),Gal3S6S(b1-4)GlcNAc6S,1.06
same,glycan array binding signal (z-score),Gal6S(b1-4)Glc6S,0.798
same,glycan array binding signal (z-score),Glc(b1-6)Glc,-0.561
same,glycan array binding signal (z-score),Kdn(a2-3)Gal(b1-4)GlcNAc,-0.386
same,glycan array binding signal (z-score),[5],0.376
same,glycan array binding signal (z-score),[6],-0.283
same,glycan array binding signal (z-score),[7],-0.301
same,glycan array binding signal (z-score),[8],0.869
same,glycan array binding signal (z-score),[9],-0.002
same,glycan array binding signal (z-score),[10],0.062
